Data: PubChem BioAssay (NCATS)
Inconclusive results are not listed. Active and inactive are the calls of the source. Unless noted, calls come from the whole dose curve; as a rule, active = well fitted curve in the direction sought with a large enough effect; inconclusive = small, poorly fitted or top-dose-only effect, or another doubt; inactive = no such curve, though single readings can be large; an effect the other way counts as inactive or inconclusive.

Tests used:
[1] = Cell Viability - BJ (AID 421; calls by dose curve;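 note: potency is the fitted concentration of half-maximal effect; cells exposed to compound for 40 hours at 37 °C before readout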); conditions: BJ fibroblast viability, qHTS
Method in brief: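 Normal human BJ foreskin fibroblasts, 1500/well in complete medium, treated 40 hr at 37 °C. Cellular ATP by CellTiter-Glo luminescence; normalized to DMSO and 100 uM tamoxifen, AC50 from Hill fit.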

[2] = Cell Viability - Jurkat (AID 426;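 active = dose-dependent loss of cell ATP signal giving a full or clear fitted curve, ranked by lower potency value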; note: potency is the fitted concentration of half-maximal effect); conditions: qHTS
Method in brief: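 Jurkat (Clone E6-1) cells, 5000/well in complete medium, exposed to compounds for 40 hr at 37C; intracellular ATP measured by CellTiter-Glo luminescence after 20 min at room temperature. AC50 from Hill fits.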

[3] = Cell Viability - Hek293 (AID 427;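 active = compounds whose dose-response curve shows a full or clear partial loss of cell viability, called from curve shape rather than a numeric limit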;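 note: potency is the fitted concentration of half-maximal effect; cells exposed to compound for 40 hours at 37 °C before reading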); conditions: qHTS
Method in brief: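 HEK293 cells in complete medium were exposed to compound for 40 hr at 37 °C, then cellular ATP was read by CellTiter-Glo luminescence. Data were normalized to DMSO (basal) and 100 uM tamoxifen (100% inhibition), and AC50 came from Hill fits.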

[4] = Cell Viability - HepG2 (AID 433; calls by dose curve;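 note: potency is the fitted concentration of half-maximal effect; potency for ATP loss meaning cytotoxicity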); conditions: qHTS
Method in brief: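 HepG2 hepatocellular carcinoma cells (1500/well) were treated with compounds for 40 h at 37 °C in complete medium; intracellular ATP was read by CellTiter-Glo luminescence. Data were normalized to DMSO and 100 uM tamoxifen, and AC50 came from Hill fits.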

[5] = Cell Viability - MRC5 (AID 434; calls by dose curve;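 note: potency is the fitted concentration of half-maximal effect; potency reflects cytotoxicity seen as loss of intracellular ATP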); conditions: MRC5 lung fibroblast viability, qHTS
Method in brief: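 MRC5 normal human lung fibroblasts (1500/well) were treated with compounds for 40 hr at 37 °C in complete medium, and viable cells were measured as intracellular ATP by CellTiter-Glo luminescence. AC50 came from Hill fits, normalized to DMSO and 100 uM tamoxifen.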

[6] = Cell Viability - SK-N-SH (AID 435; calls by dose curve;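 note: potency is the fitted concentration of half-maximal effect; compound exposure lasted 40 h at 37 °C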); conditions: SK-N-SH neuroblastoma cell viability qHTS
Method in brief: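 SK-N-SH human neuroblastoma cells (1500/well) were exposed to compounds in complete medium for 40 h at 37 °C, and intracellular ATP was then measured by CellTiter-Glo luminescence. AC50 was taken from Hill fits, normalized to DMSO and 100 uM tamoxifen.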

[7] = target: Mitogen-activated protein kinase 10 (Mus musculus) (UniProt Q61831); test: JNK3 AlphaScreen Assay (AID 530; active = well fitted curve in either direction with a large enough effect, not every such curve was filed as active;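 note: kinase came from lysate of stimulated human HepG2 cells; signal reports phosphorylation of biotinylated GST-cJun 1-79 at Ser73 with 10 µM ATP; series mostly up to about 57 µM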)
Method in brief: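 Inhibitors reduce antibody binding to phosphorylated biotin-cJun, lowering AlphaScreen luminescence. Lysates from HepG2 cells pre-activated by IL-1beta plus TNF-alpha supplied JNK3; compounds were titrated.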

[8] = Cell Viability - N2a (AID 540); note: nearly all actives have a fitted effect of over 45% in size
Method in brief: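 Mouse neuroblastoma N2a cells, 1500/well, exposed to compounds 40 h at 37 °C in complete medium. Viability measured as cellular ATP by CellTiter-Glo luminescence; AC50 from Hill fits of concentration-response.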

[9] = Cell Viability - HUV-EC-C (AID 542); note: nearly all actives have a fitted effect of over 35% in size
Method in brief: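 HUV-EC-C human vascular endothelial cells, 1000/well, exposed to compound for 40 hr at 37 °C in complete medium. Intracellular ATP was read by CellTiter-Glo luminescence. AC50 came from Hill-equation fits of concentration-response data.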

[10] = Cell Viability - H-4-II-E (AID 543); note: nearly all actives have a fitted effect of over 35% in size
Method in brief: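 Rat hepatoma H-4-II-E cells, 1500 per well, treated 40 h at 37 °C in complete medium. Cellular ATP read by CellTiter-Glo luminescence; AC50 from Hill fits of concentration-response.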

[11] = Cell Viability - SH-SY5Y (AID 544); note: nearly all actives have a fitted effect of over 55% in size
Method in brief: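 SH-SY5Y human neuroblastoma cells (1500/well) incubated 5 h, then compound-treated 40 h at 37 °C in complete medium. Viability read as intracellular ATP by CellTiter-Glo luminescence after 20 min; AC50 from Hill-equation fits of qHTS concentration-response.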

[12] = Cell Viability - Renal Proximal Tubule (AID 545); note: nearly all actives have a fitted effect of over 40% in size
Method in brief: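 Primary rat renal proximal tubule cells (1000/well) were treated with compounds for 40 hr at 37 °C in complete medium. Intracellular ATP was measured by CellTiter-Glo luminescence, and AC50 values came from Hill-equation fits of concentration-response data.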

[13] = Cell Viability - Mesenchymal (AID 546);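 note: cells exposed to compound for 40 hours before reading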
Method in brief: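 Normal human renal glomerulus-derived kidney mesenchymal cells, 1000 per well in complete medium, were treated with compounds for 40 hr at 37 °C. Viability was read as intracellular ATP by CellTiter-Glo luminescence; AC50 values came from Hill-equation fits of qHTS concentration-response data.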

[14] = Cellular Toxicity (caspase-3) HepG2 (AID 654);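 note: cells exposed to compound for 16 hours before reading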
Method in brief: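 HepG2 cells (1500/well) were treated 16 h at 37 °C in complete medium, then caspase 3/7 activity was read by Caspase-Glo luminescence. Data were normalized to DMSO and 100 uM tamoxifen; AC50 came from Hill-equation fits of qHTS concentration-response.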

[15] = Cellular Toxicity (caspase-3) Jurkat (AID 655);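 note: cells exposed to compound for 16 h at 37 °C before reading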
Method in brief: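 Jurkat cells (5000/well) in complete medium were treated with compounds for 16 hr at 37 °C, then Caspase-Glo 3/7 luminescence was read after 20 min at room temperature. Data normalized to DMSO (basal) and 100 uM tamoxifen (100%); AC50 from Hill fit.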

[16] = Cellular Toxicity (caspase-3) HUV-EC-C (AID 656)
Method in brief: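 HUV-EC-C endothelial cells, 1000/well, were pre-incubated 5 hr at 37°C, then exposed to compounds for 16 hr at 37°C. Caspase-Glo 3/7 luminescence was read after 20 min at room temperature. AC50 came from Hill fits, normalized to DMSO and 100 uM tamoxifen.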

[17] = Cellular Toxicity (caspase-3) SHSY5Y (AID 657)
Method in brief: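 SH-SY5Y human neuroblastoma cells (1500/well) were treated with compounds for 16 h at 37 °C, then Caspase-Glo 3/7 luminescence was read after 1 h at room temperature. Data normalized to DMSO and 10 uM staurosporine; AC50 from Hill fits.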

[18] = Cellular Toxicity (caspase-3) BJ (AID 658)
Method in brief: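 Luminescent aminoluciferin-substrate cleavage reports caspase 3/7 activity in normal human BJ fibroblasts after 16 hr compound exposure at 37 °C. Normalized to DMSO (basal) and 10 uM staurosporine (100%); AC50 from Hill fit of concentration-response.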

[19] = Cellular Toxicity (caspase-3) MRC-5 (AID 659)
Method in brief: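 Luminescence from caspase-cleaved aminoluciferin substrate (Caspase-Glo 3/7, 1 hr RT) reports caspase 3/7 activity in MRC-5 lung fibroblasts after 16 hr compound exposure. Normalized to DMSO basal and 10 uM staurosporine as 100%; AC50 from Hill fits.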

[20] = Cellular Toxicity (caspase-3) Mesangial (AID 660);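 note: cells exposed to compound for 16 h before the caspase read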
Method in brief: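 Human renal glomerular mesangial cells, 1000/well, 5 h at 37 C before 16 h compound treatment. Caspase-Glo 3/7 luminescence after 20 min; normalized to DMSO and 100 uM tamoxifen, AC50 from Hill fit.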

[21] = Cellular Toxicity (caspase-3) SK-N-SH (AID 661)
Method in brief: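 Human SK-N-SH neuroblastoma cells, 1500/well, were exposed to compounds for 16 hours at 37 °C. Caspase-Glo 3/7 luminescence was normalized to DMSO (basal) and 10 uM staurosporine (100%), and AC50 came from a Hill fit.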

[22] = Cellular Toxicity (caspase-3) H-4-II-E (AID 663);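 note: cells exposed to compound for 16 hr before readout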
Method in brief: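 Luminescence from caspase-cleaved aminoluciferin substrate, read 20 min after reagent addition, reports caspase 3/7 activation in rat H-4-II-E cells after 16 hr compound exposure. Normalized to DMSO (basal) and 100 uM tamoxifen (100%); AC50 from Hill fits.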

[23] = Cellular Toxicity (caspase-3) Hek293 (AID 664);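 note: cells exposed to compound for 16 h at 37 °C before readout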
Method in brief: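 HEK293 cells in complete medium treated 16 h at 37 °C, then Caspase-Glo 3/7 luminescence read after 20 min at room temperature. Normalized to DMSO and 100 uM tamoxifen; AC50 from Hill fit of concentration-response.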

[24] = Cellular Toxicity (caspase-3) N2a (AID 665);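 note: compound exposure lasted 16 h at 37 °C before readout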
Method in brief: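 Mouse N2a neuroblastoma cells, 1500 per well, treated 16 h at 37 °C in complete medium; caspase-3/7 activity by Caspase-Glo luminescence after 1 h. Normalized to DMSO and 10 uM staurosporine; AC50 from Hill fits.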

[25] = Cellular Toxicity (caspase-3) NIH 3T3 (AID 666)
Method in brief: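 Mouse NIH 3T3 fibroblasts (1000/well) treated 16 h at 37 C; caspase-3/7 activity measured by Caspase-Glo 3/7 luminescence after 20 min. Normalized to DMSO and 100 uM tamoxifen; AC50 from Hill fits.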

[26] = Cellular Toxicity (caspase-3) Renal Proximal Tubule (AID 667);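 note: cells exposed to compound for 16 hours at 37 °C before detection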
Method in brief: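 Primary rat proximal tubule cells, 1000/well, 5 h plating at 37 °C, then compound 16 h at 37 °C. Caspase-Glo 3/7 reagent, 1 h RT, luminescence. Normalized to DMSO (basal) and 10 uM staurosporine (100%); Hill-fit AC50.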

[27] = Cell Viability - LYMP2-001 (AID 921); note: series mostly up to about 92 µM; nearly all actives have a fitted effect of over 70% in size
Method in brief: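 Human lymphoblastoid cells (Coriell), 2500 per well, were preincubated 5 hr at 37 C, then exposed to compounds in complete medium for 24 hr at 37 C. Cellular ATP was read by CellTiter-Glo luminescence; AC50 from Hill fits of concentration-response data.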

[28] = MultiTox-Fluor Cytotoxicity Assay - LYMP1-001 - Dead Cells (AID 946)
Method in brief: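 LYMP1-001 lymphoblastoid cells (2500/well) treated 16 h at 37 C. Dead-cell protease cleavage of bis-AAF-R110 read at Ex/Em 485/520. Normalized to DMSO and 15 uM tetraoctylammonium bromide; AC50 from Hill fits.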

[29] = MultiTox-Fluor Cytotoxicity Assay - LYMP1-001 - Live Cells (AID 947)
[30] = Cell Viability - LYMP1-002 - Assay at 16 hr (AID 948)
Method in brief: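 Human lymphoblastoid cells (LYMP1-002), 2500/well, were preincubated 5 hr at 37 C, then exposed to compounds for 16 hr at 37 C in complete medium. Cellular ATP was read by CellTiter-Glo luminescence after 30 min at room temperature; AC50 from Hill fits.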

[31] = MultiTox-Fluor Cytotoxicity Assay - LYMP1-002 - Live Cells (AID 955)
Method in brief: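 Human lymphoblastoid LYMP1-002 cells, 2500/well, treated 16 h at 37 C in complete medium. Live-cell protease activity via GF-AFC fluorescence (Ex/Em 405/510) after 60 min reagent incubation; AC50 from Hill fits.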

[32] = MultiTox-Fluor Cytotoxicity Assay - LYMP1-002 - Dead Cells (AID 960); note: nearly all actives have a fitted effect of over 60% in size
Method in brief: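 Human lymphoblastoid LYMP1-002 cells, 2500/well, treated 16 h at 37 C; dead-cell protease cleavage of bis-AAF-R110 read by fluorescence (485/520); normalized to DMSO and 15 uM tetraoctylammonium bromide; AC50 from Hill fit.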

[33] = MultiTox-Fluor Cytotoxicity Assay - LYMP1-003 - Dead Cells (AID 961); note: nearly all actives have a fitted effect of over 70% in size
Method in brief: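 LYMP1-003 human lymphoblastoid cells (2500/well) exposed to compound 16 h at 37 C in complete medium; dead-cell protease read with bis-AAF-R110 fluorescence (Ex/Em 485/520) after 60 min at room temperature. Normalized to DMSO and 15 uM tetraoctylammonium bromide; AC50 from Hill fit.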

[34] = MultiTox-Fluor Cytotoxicity Assay - LYMP1-003 - Live Cells (AID 962);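 note: cytotoxic hits lower the live-cell protease signal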
Method in brief: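 LYMP1-003 lymphoblastoid cells, 2500/well in complete medium, treated 16 h at 37 C; live-cell protease cleavage of GF-AFC read by fluorescence (Ex/Em 405/510) after 60 min reagent; AC50 from Hill fits of concentration-response.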

[35] = Cell Viability - LYMP1-003 - Assay at 24 hr (AID 963)
Method in brief: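 Human lymphoblastoid LYMP1-003 cells, 2500/well, treated 24 h at 37 C in complete medium. Viability read as intracellular ATP by CellTiter-Glo luminescence after 30 min at room temperature; AC50 from Hill-equation fits of qHTS concentration-response.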

[36] = Cell Viability - LYMP1-003 - Assay at 40 hr (AID 964); note: series mostly up to about 92 µM; nearly all actives have a fitted effect of over 60% in size
Method in brief: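 LYMP1-003 human lymphoblastoid cells, 2500/well, preincubated 5 h at 37 C, then treated with compound for 40 h at 37 C. Intracellular ATP read by CellTiter-Glo luminescence after 30 min at room temperature; AC50 from Hill-equation fits.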

[37] = Cell Viability - LYMP2-003 (AID 965);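 note: cells exposed to compounds for 24 h before reading; nearly all actives have a fitted effect of over 50% in size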
Method in brief: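 Human lymphoblastoid cells (2500/well) were pre-incubated 5 hr at 37 C, then exposed to compounds over a concentration range for 24 hr at 37 C. Intracellular ATP was read by CellTiter-Glo luminescence; AC50 came from Hill-equation fits.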

[38] = Cell Viability - LYMP2-004 (AID 966); note: nearly all actives have a fitted effect of over 65% in size
Method in brief: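 Lymphoblastoid LYMP2-004 cells, 2500 per well, were preincubated for 5 hr and then treated with compound for 24 h at 37 C in complete medium. Viability was read as cellular ATP by CellTiter-Glo luminescence, and AC50 values were taken from Hill fits to concentration-response data.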

Measured: Potency

C[C@@H]1[C@H](O)[C@@H](C)/C=C/C=C/C=C/C=C/C=C/C=C/C=C/[C@H](O[C@@H]2O[C@H](C)[C@@H](O)[C@H](N)[C@@H]2O)C[C@@H]2O[C@](O)(C[C@@H](O)C[C@@H](O)[C@H](O)CC[C@@H](O)C[C@@H](O)CC(=O)O[C@H]1C)C[C@H](O)[C@H]2C(=O)O
inactive: [1] > 92 µM | [2] > 92 µM | [3] > 92 µM | [4] > 92 µM | [5] > 92 µM | [6] > 92 µM | [7] | [8] | [9] | [10] | [11] | [12] | [13] | [14] | [15] | [16] | [17] | [18] | [19] | [20] | [21] | [22] | [23] | [24] | [25] | [26] | [27] | [28] | [29] | [30] | [31] | [32] | [33] | [34] | [35] | [36] | [37] | [38]
